According to PubChem BioAssay AID504332 (National Center for Advancing Translational Sciences (NCATS), 2011):
Among all 350,000 compounds or so, about 31,000 (8.9%) were called active. Inconclusive results (about 15%) are left out. The entries come from a sample that favours actives as a whole. Entries that show only a call come without a potency. Values without a mark were called inactive. Calls come from the whole dose curve; as a rule, active = well fitted inhibition curve with a large enough effect; inconclusive = small, poorly fitted or top-dose-only effect; inactive = no such curve, though single readings can be large or run the other way.

biological target: Histone-lysine N-methyltransferase EHMT2 (Homo sapiens) (UniProt Q96KQ7); assay: qHTS Assay for Inhibitors of Histone Lysine Methyltransferase G9a; conditions: G9a H3K9 monomethylation, AlphaScreen, 2 h; series mostly up to 59 µM; note: nearly all actives have a fitted effect of over 75% in size
Sequence (Q96KQ7 913-1193 limits assumed): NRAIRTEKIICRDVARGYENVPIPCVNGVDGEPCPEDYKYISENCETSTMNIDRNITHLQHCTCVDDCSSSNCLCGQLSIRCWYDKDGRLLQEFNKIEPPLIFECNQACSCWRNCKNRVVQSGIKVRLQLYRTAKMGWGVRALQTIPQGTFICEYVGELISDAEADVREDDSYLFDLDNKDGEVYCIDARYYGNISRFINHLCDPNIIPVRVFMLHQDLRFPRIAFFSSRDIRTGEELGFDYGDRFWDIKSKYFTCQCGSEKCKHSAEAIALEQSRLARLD
Procedure, shortened: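 AlphaScreen read-out: biotin-H3K9 peptide (500 nM) methylation by 20 nM enzyme with 20 uM SAM, 2 h at room temperature after 15 min compound preincubation; anti-monomethyl H3K9 antibody plus donor/acceptor beads, 10 min dark.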
Potency is the fitted concentration of half-maximal effect.

SMILES | Potency | activity, negative = inhibition
COC(=O)c1scc(-c2ccccc2)c1S(=O)(=O)Nc1ccccc1 | inactive | –
O=C(CSc1nnc(-c2ccncc2)n1-c1ccccc1)Nc1ccc(Cl)c(Cl)c1 | inactive | –
c1ccc2cc(OCCN3CCCC3)ccc2c1 | 12.6 µM (active) | –
COC(=O)[C@H](Cc1ccccc1)NC(=O)[C@@H]1C[C@H]1[C@@H](NC(=O)OCc1ccccc1)c1ccccc1 | inactive | –
COc1ccccc1C(=O)Nc1ccc(OCC(=O)N2CCCCC2)cc1 | – | 11.7% [at 2.33 µM]
CCN(CC)S(=O)(=O)c1ccc(C(=O)N=c2sc3cccc(OC)c3n2C)cc1 | inactive | –
Cc1cc(SCC(=O)c2ccccc2)nc(SCC(=O)c2ccccc2)n1 | inactive | –
Cc1ccc(NC(=O)c2cc3cc(C)ccc3n2C)cc1 | inactive | –
CCc1ccc2ncc3c(-c4ccc(C)cc4)nn(CC(=O)NCc4ccccc4)c3c2c1 | inactive | –
Cn1c(CNc2nc(-c3ccccc3)cs2)nnc1SCC(=O)c1ccccc1 | 39.8 µM (active) | –
COCCN(C(=O)CSCc1ccc(C)cc1)c1c(N)n(CC(C)C)c(=O)[nH]c1=O | – | 19% [at 12.7 µM]
Cc1ccc2nc(-c3ccc(NC(=O)CN(C)S(=O)(=O)c4ccccc4)cc3)sc2c1 | inactive | –
O=C(O)/C=C/C(=O)NNc1ccc([N+](=O)[O-])cc1 | 7.94 µM (active) | –
CCOc1cccc(C(=O)Nc2nnc(S(=O)(=O)N(C)c3ccc(C)cc3)s2)c1 | inactive | –
CCC(=O)Nc1ccc(C(=O)N2CCN(C(=O)c3ccco3)CC2)cc1 | inactive | –
CC(C)C(=O)Nc1oc(-c2ccccc2)cc1C#N | inactive | –
COc1cccc(C2/C(=C(/O)c3ccc(F)cc3)C(=O)C(=O)N2CCN(C)C)c1 (centres undefined) | inactive | –
Cn1c(=O)oc2cc(S(=O)(=O)CCC(=O)NCCc3ccc(Cl)cc3)ccc21 | inactive | –
COc1cc2c(cc1OC)C(c1ccc(C)o1)CC(=O)N2 (centres undefined) | 20 µM (active) | –
COc1ccc(/C=C(\C#N)C(=O)OCC(=O)N(C)C2CCS(=O)(=O)C2)cc1 (centres undefined) | inactive | –

SMILES | Potency | activity, negative = inhibition
CCSc1nc(-c2ccc(OC)cc2)cc(-c2ccc(OC)cc2)c1C#N | – | 9.7% [at 102 µM]
CCOC(=O)c1c(C)[nH]c2c1-c1ccccc1C(=O)C2=O | inactive | –
O=C(NCc1ccccc1)C(c1cccnc1)N(C(=O)c1csnn1)c1ccc(F)cc1 (centres undefined) | inactive | –
COC(=O)c1cc(S(=O)(=O)N2CCN(c3cc(Cl)ccc3C)CC2)c[nH]1 | inactive | –
CSc1ccccc1NC(=O)CCS(=O)(=O)c1nc(-c2cccs2)cc(C(F)(F)F)n1 | 3.16 µM (active) | –
CCC(=O)c1ccc(OCC(=O)Nc2ccc(N3CCCCC3)cc2)cc1 | – | 13.1% [at 12.7 µM]
CCN(CC)c1ccc(NC(=O)c2ccc(Cl)nc2)cc1 | 10 µM (active) | –
N#CCCN1CCN(S(=O)(=O)c2ccc(S(=O)(=O)N3CCCC3)cc2)CC1 | inactive | –
O=C(COC(=O)C1(c2ccc(F)cc2)CCCC1)N1CCNC1=O | – | 19.8% [at 12.7 µM]
CN(C)c1ccc(NC(=O)CSc2n[nH]c(-c3ccco3)n2)cc1 | 44.7 µM (active) | –
Cc1cc(C)c2oc(C(=O)Nc3ccc(S(=O)(=O)N(C)c4ccccc4)cc3)cc(=O)c2c1 | inactive | –
Cc1ccc(OCC(=O)Nc2nnc(-c3ccco3)s2)cc1 | inactive | –
CCOc1cc(/C=N/O)ccc1OCc1ccccc1F | inactive | –
CCN1C(=O)c2cccc3c(N)ccc1c23 | 39.8 µM (active) | –
CC(C)Cn1c(=O)c2ccccc2n2c(CCC(=O)N3CCN(c4cccc(Cl)c4)CC3)nnc12 | inactive | –
Cc1ccc(CCNC(=O)c2ccc(CNS(=O)(=O)c3ccc(C)cc3)cc2)cc1 | inactive | –
O=C(NCCCN1CCOCC1)c1ccc([N+](=O)[O-])cc1[N+](=O)[O-] | inactive | –
CN1c2ccc(Cl)cc2-c2nc(SCC(=O)Nc3cc(F)ccc3F)ncc2S1(=O)=O | inactive | –
Oc1ccc2nc(Cc3ccccc3)[nH]c2c1 | – | -45.3% [at 12.7 µM]
COc1ccc(CNC(=O)C(C)n2nc(C)c3c(C)n(-c4ccccc4)nc3c2=O)c(OC)c1 (centres undefined) | inactive | –

SMILES | Potency | activity, negative = inhibition
Cc1cccc(-n2cnc(C(=O)Nc3cccnc3)c2)n1 | inactive | –
COc1cc(C=O)c(Br)cc1OCC(=O)NCc1ccccc1 | inactive | –
Cc1cc(NC(=O)C(C)SCC(=O)Nc2ccccc2N2CCCCC2)no1 (centres undefined) | inactive | –
CCC1CN(S(=O)(=O)c2cc(-c3cc(C)no3)ccc2C)c2cc(C)ccc2O1 (centres undefined) | inactive | –
CCCC(=O)Nc1nnc(-c2ccccc2)o1 | 39.8 µM (active) | –
CC(C)c1ccc(NC(=S)NNc2ccc(Cl)c(C(=O)O)c2)cc1 | 10 µM (active) | –
COc1ccc(OC)c(CNC(=O)Cn2nc(C)c3c(C)n(-c4ccc(C)cc4)nc3c2=O)c1 | inactive | –
Cc1ccc(Nc2c(-c3ccc(C)s3)nc3ccccn23)cc1 | inactive | –
COc1ccc(CCC(=O)NCCc2csc(-c3ccc(Cl)cc3)n2)cc1 | inactive | –
COc1cccc(N(C(=O)c2snc(C(N)=O)c2N)C(C(=O)NCC2CCCO2)c2c[nH]c3ccccc23)c1 (centres undefined) | inactive | –
CC(NCC(=O)Nc1cc(Cl)cc(Cl)c1)c1ccccc1 (centres undefined) | inactive | –
CCOc1ccc(CN2CCN(Cc3ccc(C)o3)CC2CCO)cc1 (centres undefined) | 70.8 µM (active) | –
O=C(c1cccc2ccccc12)N1CCN(c2ccccc2F)CC1 | 2.82 µM (active) | –
O=C(CNC(=O)c1cccs1)N/N=C/c1cccc(Br)c1 | inactive | –
COC(=O)c1cc(Cl)c(NC(=O)c2ccco2)cc1OC | inactive | –
COc1ccc(NC(=O)CCN2C(=O)/C(=C/c3ccc4c(c3)OCO4)SC2=S)cc1 | – | 7.02% [at 12.7 µM]
CCOc1ccc(S(=O)(=O)NCCC(=O)NCC(C)(C)N2CCOCC2)cc1 | – | 14% [at 0.501 µM]
Cc1ccc(S(=O)(=O)N2CCN(C)CC2)cc1C(=O)NC1CCCCC1 | inactive | –
CC(=O)Nc1c2c(nn1-c1cccc(C)c1)CSC2 | inactive | –
